Only some compounds are listed: those with a hit (about 6% of all), similar ones and a draw of the others.
D1 antagonist: human D1 dopamine receptor antagonism; HEK293 TREx D1 cells, calcium flux, dopamine EC80; active compounds read low; activity change, negative = inhibition, % at 10 µM; actives 3.2% (n = 360,000); AID 504652; in the data active = activity change below about -30%
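Using tetracycline-induced force-coupled D1 Hek293 cells and a calcium dye, signals were followed for 180 s after compound, then for 180 s after EC80 dopamine, to detect inhibitors.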
D3 antag: D3 dopamine receptor (human) antagonism | D3R cells, DiscoveRx beta-arrestin luminescence, antagonist mode; active compounds read low | max response, negative = inhibition, % | actives 2.5% (n = 360,000) | AID 652054; in the data active = max response below about -50%; inconclusive = no clear call, values can overlap the other calls
Target sequence (P35462 whole entry, looked up): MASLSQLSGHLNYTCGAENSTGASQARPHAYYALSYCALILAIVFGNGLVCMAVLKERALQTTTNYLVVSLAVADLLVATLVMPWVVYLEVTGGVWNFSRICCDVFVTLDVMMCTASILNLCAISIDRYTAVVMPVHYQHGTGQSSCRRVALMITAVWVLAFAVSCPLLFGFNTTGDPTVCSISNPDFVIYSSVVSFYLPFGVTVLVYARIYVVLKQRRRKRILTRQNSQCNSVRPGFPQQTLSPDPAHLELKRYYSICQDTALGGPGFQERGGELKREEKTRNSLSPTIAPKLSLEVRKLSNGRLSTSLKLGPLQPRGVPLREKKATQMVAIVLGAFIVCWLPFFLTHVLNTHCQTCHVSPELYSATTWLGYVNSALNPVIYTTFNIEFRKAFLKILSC
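Cells expressing the human receptor were seeded at 1500 cells/well, incubated overnight at 37 degrees C in 5% CO2, then exposed to library compounds with dopamine controls for 90 minutes at 37 degrees C before luminescent detection.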
D3 ag: activates the human D3 dopamine receptor. D3R DiscoveRx beta-arrestin cells, luminescence, 90 min. max activation, %. actives 0.58% (n = 410,000). AID 652048; in the data active = max activation above about 30%
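Agonist mode: compounds and dopamine controls were applied to plated cells for 90 min at 37 degrees C after an overnight attachment at 1500 cells/well. Luminescent read-out followed 30 - 60 minutes at room temperature with DiscoveRx detection reagent.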
D1 agonist: human D1 receptor agonism; actives 1% (n = 360,000); activation, % at 2 µM; P21728; HEK293 T-REx D1 cells, calcium flux, agonist mode; in the data active = activation above about 30%
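Inducible HEK293 T-REx D1 cells, force-coupled to calcium signalling, were plated at 4000 cells/well with tetracycline and held overnight at 30 C. After no-wash calcium dye loading, compound-evoked calcium rise over 180 s flagged agonists.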
D1 PAM: potentiators of human D1 dopamine receptor. HEK293 TREx D1 cells, calcium flux, dopamine EC20 potentiation. potentiation, % at 10 µM. actives 0.036% (n = 360,000). AID 504651; in the data active = potentiation above about 30%
Numbers stand for hits; – = inactive; ? = inconclusive; · = no result shown; ! = not confirmed by another sample.

SMILES	D1 antagonist	D3 antag	D3 ag	D1 agonist	D1 PAM
COc1cc(CCCN2CCNC[C@@H]2Cc2ccc(O)cc2)cc(OC)c1OC	–	–	–	–	–
CCOCCCNC(=O)c1cnc2sc(N3CCCCCC3)nn2c1=O	-31	·	–	–	–
Cc1ccc(-n2ncc3c(NCCCc4ccccc4)ncnc32)cc1	–	·	–	–	–
CN(C)c1ccc(-c2nc(-c3cccs3)c(-c3cccs3)[nH]2)cc1	–	·	–	–	–
CC(C)(Oc1ccc(Cl)cc1)C(=O)O	–	–	–	–	–
CNc1c(NC(=O)C2CCC(C)CC2)c(=O)oc2ccccc12 (centres undefined)	–	–	–	–	–
O=C(Nc1ccc(-c2nc3ccccc3o2)c(O)c1)c1cc(-n2cnnc2)ccc1Cl	–	–	–	–	–
Cc1ccc(OCCN2CCN(c3ncnc4sc(C)c(C)c34)CC2)cc1	–	–	33	–	–
Cn1cc(CCNC(=O)C2CCC(=O)N(CCc3ccc(Cl)cc3)C2)cn1 (centres undefined)	-51.9	–	–	–	–
N#Cc1nc(Nc2ccc(F)cc2)nc(NC2CCCC2)n1	–	·	·	–	–
CCOC(=O)c1sc(NC(=O)CSc2n[nH]c(-c3ccncc3)n2)c(C#N)c1C	·	–	–	–	–
COc1ccc(NC(=O)Cc2coc3ccc4ccccc4c23)cc1S(=O)(=O)N1CCOCC1	–	–	–	–	–
COc1ccc(NC(=O)c2ccco2)cc1NC(=O)COc1ccccc1	–	–	–	–	–
O=C(N=c1ccn(-c2nc3ccccc3nc2NS(=O)(=O)c2ccc(Cl)cc2)cc1)c1cccs1	–	–	–	–	–
Cc1ccc2nc3n(c(=O)c2c1)-c1cc(Cl)ccc1C(=O)NC3Cc1ccccc1 (centres undefined)	-37.5	·	·	–	–
O=C(/C=C/c1ccncc1)c1ccc(NC(=O)c2ccccc2F)cc1	–	-67	–	–	–
Cc1ccc(C(=O)OCC(=O)NC2CCCCCC2)c(C)c1	–	–	–	–	–
CCCN1CCN(CCNC(=O)Nc2ccc(OC)c(OC)c2)CC1	–	·	–	–	–
COc1ccc(C(=O)OCCN2CCCCC2)cc1	–	-77.7	–	–	–
O=C(CC1C(=O)NCCN1C(=O)c1ccc(Cl)cc1)Nc1ccc(F)cc1 (centres undefined)	–	–	–	–	–
O=C(O)CC(C(=O)Nc1ccc(Cl)cc1Cl)C1CCCO1 (centres undefined)	-63	–	–	–	–
Cc1c(Cl)cccc1NC(=O)CCN1CCCCC1	–	-58.5	–	–	–
CN(C(=O)CSc1nnc(-c2ccccc2)n1C)C1CCS(=O)(=O)C1 (centres undefined)	–	–	–	–	–
COc1cccc(N2CCN(C(=S)Nc3cccc(C)c3)CC2)c1	–	–	–	–	–
COc1ccc(-c2cc(C(F)(F)F)nc(SCC(=O)Nc3cc(C)on3)n2)cc1	–	–	–	–	–
SMILES	D1 antagonist	D3 antag	D3 ag	D1 agonist	D1 PAM
COc1ccccc1CNC(=O)CSc1ncc(C(=O)Nc2ccccc2)c(=O)n1C	–	-68.7	–	–	–
Cc1cc(SCC(=O)OCC(=O)N2CCN(C(=O)c3ccco3)CC2)c(C)cc1Br	–	–	–	44	–
CC(=O)c1cccc(NC(=O)CN(C)Cc2ccc(OC(F)F)cc2)c1	-34.7	–	–	–	–
O=C(c1ccc(COc2ccccc2Br)cc1)N1CCCCCC1	-36.7	?	–	–	–
CN(C)CCOC1c2ccccc2C=Cc2ccccc21	·	?	–	·	·
Brc1ccc(-c2csc(/N=C/N3CCOCC3)n2)cc1	-33	–	–	–	–
CCOC(=O)C1CCCN(C(=O)c2cc3c(C)nc4ccccc4c3o2)C1 (centres undefined)	–	–	38.5	–	–
COc1ccccc1NC(=S)NNC(=O)c1cc(C)n(C)n1	–	-50	–	–	–
CCCn1nc2cc(C(=O)N(CC)c3ccc(OC)cc3)ccc2c1OCC	–	–	49	–	–
